Hits are enriched below; roughly 1.2% of the tested compounds scored in any of these assays.
Vc quorum ag: induces V. cholerae light production without autoinducers; hit rate 0.16% among 350,000; V. cholerae BH1578 lux reporter, luminescence, 6 h; activation, % at 18.7 µM; AID 588436; in the data active = activation mostly above about 9.7%, no sharp cut-off
Yp Topo-I inh: blocks Yersinia pestis topoisomerase I activity | hit rate 0.064% among 360,000 | activity, % at 10 µM | Y. pestis Topo-I cleavage product accumulation, plate reader | AID 504884; in the data active = activity above about 50%, passing the limit was not always enough
DUSP3 inh: blocks human VHR1 dual specificity phosphatase | hit rate 0.52% among 290,000 | inhibition, % at 13.3 µM | recombinant VHR phosphatase, pNPP absorbance | P51452; in the data active = inhibition above about 50%
Target sequence (P51452 whole entry, looked up): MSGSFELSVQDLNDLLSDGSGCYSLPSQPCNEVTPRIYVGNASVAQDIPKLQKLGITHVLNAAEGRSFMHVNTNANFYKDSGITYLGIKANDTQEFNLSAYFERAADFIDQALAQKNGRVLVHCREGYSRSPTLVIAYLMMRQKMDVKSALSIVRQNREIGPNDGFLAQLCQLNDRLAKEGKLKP
Mtb BioA inh: blocks M. tuberculosis BioA enzyme activity. purified M. tuberculosis BioA enzyme, plate reader. inhibition, % at 9.99 µM. hit rate 0.096% among 360,000; in the data active = inhibition above about 40%
PfHsp40 rescue: restores yeast growth despite PfHsp40 toxicity; S. cerevisiae expressing PfHsp40, growth rescue, ATP luminescence; growth rescue, % at 12.5 µM; hit rate 0.68% among 340,000; AID 504582; in the data active = growth rescue above about 28%, passing the limit was not always enough;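 note: yeast W303a lacking pdr1 and pdr3 grown in galactose medium; growth measured after three days at 30 °C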
TcdB inh: inhibitors of Clostridioides difficile toxin B glycohydrolase; P18177; TcdB glycohydrolase enzymatic assay, plate reader; inhibition, % at 9.99 µM; hit rate 0.24% among 350,000; AID 652162; in the data active = inhibition above about 10%
Active calls of the source: *; i = inactive; . = no result shown.

SMILES	Vc quorum ag	Yp Topo-I inh	DUSP3 inh	Mtb BioA inh	PfHsp40 rescue	TcdB inh
Cc1ccc(NC(=O)CC2(CC(=O)O)CCCC2)cc1	0	3	57*	-2	-1	1
COc1ccccc1/C=C/CN1CCC(Oc2ccc(C(=O)N3CCCC3)cc2)CC1	0	31	53*	2	-1	0
O=C(NCc1nnc2c(C(F)(F)F)cc(Cl)cn12)c1cccnc1	1	-1	10	8	-1	12*
C=C(C)C1CC=C(C)/C(=N/NC(=O)c2ccc(NC(=O)CCC)cc2)C1 (stereo not drawn)	0	3	4	-1	-1	.
C/C=C/c1ccc2c(c1)O[C@H](CN(C)C(=O)NC1CCCCC1)[C@H](C)CN([C@H](C)CO)S2(=O)=O	.	.	.	2	.	1
CC1(C)C(C(=O)N2CCN(C(=O)c3ccccc3)CC2)C1(C)C	i	6	58*	-2	-1	0
Cn1c2c(c(=O)[nH]c1=O)C(c1ccc(O)cc1)C1=C(N2)c2ccccc2C1=O (stereo not drawn)	25*	-4	6	4	8	-2
O=C(NCc1ccc(Cl)cc1)C(=O)N/N=C/c1ccc(Br)cc1	i	-1	52*	-3	0	-2
COc1ccccc1-c1nn(Cc2ccccc2)cc1C(=O)NCC(c1ccco1)N1CCCC1 (stereo not drawn)	0	3	.	-4	1	-1
c1ccc(-c2c(-c3ccccc3)n(Cc3ccco3)c3ncnc(NCCCn4ccnc4)c23)cc1	-1	26	11	2	148*	.
Cc1nnc(SC(C)C(=O)Nc2ncc(Cl)cc2Cl)n1Cc1ccccc1 (stereo not drawn)	i	-11	4	.	0	.
Cc1n[nH]c(C)c1N1C(=O)c2cccc3cc(Br)cc(c23)C1=O	-1	8	-10	58*	-1	.
CCCCCc1cc(O)c2c(C)cc(=O)oc2c1	i	-3	-1	-2	56*	.
O=C(O)c1nn(Cc2ncc(-c3cccc(Cl)c3)o2)c(=O)c2ccccc12	-6	52*	-8	-1	-1	0
O=C1C(Cl)=C(Nc2ccccc2O)C(=O)N1c1ccccc1	i	-2	10	0	-2	.
CC(C)(C)[S@@](=O)N1Cc2cc(C(=O)N3CCc4ccccc4C3)nc(-c3cccc(-c4cncnc4)c3)c2[C@H]1CCO	.	.	.	-1	.	1
O=C(c1ccc(-c2ccccc2)c(F)c1)C1CCCN(C(=O)c2cncs2)C1 (stereo not drawn)	i	31	22	16	412*	1
Cn1nc(-c2ccc(C(=O)NCC3CCCO3)cc2)c2ccccc2c1=O (stereo not drawn)	-1	3	-6	2	0	.
N=C(N)c1ccc(O)cc1	0	6	16	-2	-2	2
O=C(NCc1cccnc1)c1sc2cc(Cl)ccc2c1Cl	0	12	50*	7	0	.
CC1CN(C(=O)COC(=O)c2ccc(F)cc2Cl)CC(C)O1 (stereo not drawn)	-1	-6	50*	-2	0	1
CC(=O)Nc1cc2c3c(c1)CCN3C(=O)CC2	0	-6	56*	-1	-1	-1
O=C(NCC(=O)N1CCN(Cc2ccccc2)CC1)c1ccc(Br)cc1	-1	12	12	0	0	-3
OC(COc1ccc(Cl)cc1Cl)Cn1ccnc1 (stereo not drawn)	i	-1	2	0	-1	-1
COc1ccc(N2CC(O)=C(c3nc(-c4ccc(F)cc4)cs3)C2=N)cc1Cl	i	-2	19	.	1	0
SMILES	Vc quorum ag	Yp Topo-I inh	DUSP3 inh	Mtb BioA inh	PfHsp40 rescue	TcdB inh
COc1cccc(-n2nc(C#N)c(Cl)cc2=O)c1	0	-11	27	.	52*	1
Cc1nc(C)c(C(=O)Nc2cccc(F)c2)s1	i	-1	27	47*	-1	1
Cc1ccc(C(=O)NCCSc2ccc(Cl)cc2)cc1[N+](=O)[O-]	-1	2	8	4	0	.
COc1ccc(Cl)cc1NC(=O)CN(C)C(=O)c1cc2c(s1)CCCC2	1	2	.	2	2	12*
C[C@@H]1CN([C@H](C)CO)C(=O)Cc2cc(NC(=O)Cc3cn(C)c4ccccc34)ccc2O[C@H]1CN(C)C	.	.	.	-3	.	0
Oc1ccc(CCNc2ncnc3ccc(Cl)cc23)cc1	0	-4	-26	0	-1	11*
S=C(NCCCc1ccccc1)Nc1ccccc1Cl	i	0	-1	.	223*	1
Cc1ccc(S(=O)(=O)Nc2ccc3c(c2)CC(=O)N([C@@H](C)CO)C[C@H](C)[C@@H](CN(C)Cc2ccc(-c4ccccc4)cc2)O3)cc1	.	.	.	-1	.	0
COC(=O)c1sccc1NC(=O)CN1CCN(c2ccc(F)cc2)CC1	0	16	37	.	2	.
CNC[C@@H]1Oc2cc(Br)ccc2S(=O)(=O)N([C@H](C)CO)C[C@H]1C	0	1	.	1	.	2
COc1cc2cccc(OC)c(=O)c2c(O)c1OC	0	-7	-1	1	-1	0
O=Nc1c(O)n(Cc2cccc(Cl)c2)c2ccccc12	30*	23	34	.	0	.
Cc1c(C(=O)Oc2cccc3ccccc23)cnn1-c1ccccc1	i	42	7	0	34*	.
COc1ccc(CNC(=O)CC(C)S(=O)(=O)c2ccc3c(c2)NC(=O)CO3)cc1 (stereo not drawn)	-6	1	4	1	-1	0
COc1cc(C2C(C#N)=C(N)Oc3n[nH]c(-c4cccnc4)c32)cc(Br)c1O (stereo not drawn)	-1	-7	6	1	-1	0
COc1cc2oc3ccc(C#Cc4ccc(N)cc4)cc3c(=O)c2cc1OC	-1	-13	.	-1	-2	1
COc1ccc(C(C)NC(=O)CCc2ccccc2)cc1 (stereo not drawn)	0	-1	15	0	-2	1
CCc1cccc(OCCn2nc(C(=O)O)c3ccccc3c2=O)c1	-1	3	4	.	1	2
COc1ccc(C(=O)OCC(=O)NC2CC2)cc1	0	-7	.	0	.	1
COc1ccc(N/N=C(\C#N)C(N)=O)cc1	0	1	22	.	47*	0
CCCCCCCCCn1c2c(c(=N)c3c1CCC3)CCCC2	0	20	-3	.	6	.
CCCc1cc(NCc2ccccn2)n2nc(C)c(-c3ccccc3)c2n1	0	-15	20	-3	67*	0
Cc1noc(C)c1S(=O)(=O)N(C)C[C@H]1Oc2ccc(NC(=O)Nc3ccc(F)cc3)cc2CC(=O)N([C@H](C)CO)C[C@@H]1C	.	.	.	0	.	-4
N/C(=N\OC(=O)c1ccccc1Br)c1cccc([N+](=O)[O-])c1	1	5	26	2	0	1

Source: PubChem BioAssay
